Compound activity (PubChem BioAssay)
AF4-AF9 inh: inhibitors of AF4 peptide binding to AF9, primary screen, biochemical, AlphaScreen, biotin-AF4 peptide, FLAG-AF9, single point; inhibition, % at 10 µM; 350,000 tested, 0.47% active; AID 651704, 2012;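 active = every replicate reaching a set inhibition limit, whatever the replicate mean, cut at about 25% in these data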;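 also: 0% = plate neutral control median and 100% = total signal loss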
NSD2 HMT inh: NSD2 histone methyltransferase inhibitors, primary screen, biochemical, AlphaScreen, single concentration, set 2 | inhibition, % at 12.5 µM | Histone-lysine N-methyltransferase NSD2 (Homo sapiens), O96028 | 310,000 tested, 0.54% active | NSD2 peptide methylation, 120 min; in the data active = inhibition above about 50%
miR122 inh: miR-122 Renilla sensor signal increase in Huh7, primary screen, miR-122 inhibitor project, cell-based, single point, plate reader | 340,000 tested, 0.3% active | activation (reporter increase), % at 12.5 µM | AID 602342, 2012 | Huh7 miR-122 Renilla luciferase sensor, 48 h; neutral wells = 0, positive control = 100;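 active = mean replicate activation score at least 90 and every replicate individually at or above 90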;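 also: higher luciferase means less miR-122 activity so hits act as miR-122 inhibitors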
CASP6 VEID inh: human caspase-6 inhibitors, primary screen, biochemical, VEID-R110 fluorescence, single point, set 2 | P55212 | purified caspase-6, Z-VEID-R110 cleavage fluorescence | inhibition, % at 12.5 µM | 350,000 tested, 0.53% active | AID 686996, 2013;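 active = mean inhibition across replicates at least about 35%, with every replicate also reaching that limit, limit read from the data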;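 also: 0% = median of neutral control wells and 100% = no fluorescence left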
RAD52 inh: RAD52 DNA annealing inhibitors, primary screen, biochemical, FRET, single point, set 2; DNA repair protein RAD52 homolog (Homo sapiens), P43351; recombinant RAD52 DNA annealing, FRET fluorescence; inhibition, % at 18.7 µM; 360,000 tested, 0.46% active; AID 651710, 2012;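 active = every replicate showing at least 50% inhibition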
* = called active by the depositor; i = inactive; / = no result given; [ ] = dose if it differs, or a comment. Rows were chosen to be rich in hits. Some 1.5% of all compounds tested hit in one or more screens of this group.

SMILES | AF4-AF9 inh | NSD2 HMT inh | miR122 inh | CASP6 VEID inh | RAD52 inh
NS(=O)(=O)c1ccc(N=Nc2c[nH]c(=O)c(O)c2)cc1 | 7 | 44 | -6 | 89* | -387
C[C@@H]1CN([C@@H](C)CO)C(=O)c2cc(NS(=O)(=O)c3cccs3)ccc2O[C@@H](C)CCCCO[C@@H]1CN(C)C(=O)Nc1ccc(F)cc1 | 2 | / | / | / | /
Cc1ccc(S(=O)(=O)N[C@H]2C=C[C@H](CC(=O)N3CCC(Cc4ccccc4)CC3)O[C@H]2CO)cc1 | -4 | / | 3[16.7 µM] | -9 | -4
COc1cccc(NC(=O)Nc2ccc3c(c2)C(=O)N(C)C[C@@H](OC)[C@H](C)CN[C@H](C)CO3)c1 | 21 | / | -7[16.7 µM] | 0 | 59*
CCn1c(SCC(=O)Nc2ccc(N3CCOCC3)cc2)nnc1-c1ccc(OC)cc1 | 9 | -3 | 142* | -1 | -18
CC1CCCC(NC(=O)c2cc(S(=O)(=O)N3CCOCC3)ccc2F)C1C (configuration not stated) | -2 | 2 | -4 | 0 | -17
CCCCCOc1ccc(/C(C)=N/NC2=NCCN2)cc1 | 5 | 7 | 3 | -7 | 34
O=S(=O)(NCC1CCCO1)c1ccc(Cl)c(C(F)(F)F)c1 (configuration not stated) | / | 0 | 155* | / | /
CCCCN(CC)CCCNC(=S)Nc1ccc2nc(N3CCN(CC)CC3)cc(C)c2c1 | 5 | / | -3 | -80 | 90*
O=C(/C=C/c1cc(Br)ccc1O)c1ccco1 | 8 | / | 195* | 8 | -9
Cc1ccc2c(nc3s/c(=C\c4ccc(-c5ccccc5C(=O)O)o4)c(=O)n32)c1C | -1 | 10 | / | 0 | -13
O=C(CSc1nc2ccccc2o1)N/N=C/c1ccccc1 | / | -2 | 0 | / | /
COc1ccc2c(c1)c(=O)oc1c(C)c(OCc3cc(C(=O)O)oc3C)ccc12 | -4 | / | 2 | 51* | -2
CN(C(=O)c1ccc(Cl)cc1)c1ccc(OCC(=O)Nc2cc(C(=O)O)ccc2Cl)cc1 | -7 | 7 | / | 36* | -3
CC(C)C#Cc1ccc2c(c1)O[C@@H](CN(C)S(=O)(=O)c1cn(C)cn1)[C@H](C)CN([C@H](C)CO)S2(=O)=O | 1 | / | 10[16.7 µM] | 1 | -5
CN(C)CC#Cc1ccc([C@@H]2[C@@H](CO)N3C(=O)CN(C(=O)c4cccnc4)C[C@H]23)cc1 | 2 | / | / | 4 | 14
O=C(Cn1c(=O)oc2cc(S(=O)(=O)N3CCCC3)ccc21)N1CCCC1 | 28* | / | -2 | 0 | -8
CCOC(=O)c1ccc(-n2ccnc2)c(NC(=O)c2cccc(Br)c2)c1 | 2 | -2 | 128* | 5 | -20
CC(C)(C)Nc1scc(-c2ccccc2)[n+]1-c1ccccc1 | 28* | 0 | / | 2 | -6
CC(C)Nc1nc(NCCN2CCCC2)c2sc(-c3ccccc3)cc2n1 | 18 | 8 | -4 | -25 | 76*
O=S(=O)(c1ccc(F)cc1)N1CCCCN2[C@H](CO)[C@@H](c3ccc(-c4ccccc4F)cc3)[C@H]2C1 | 2 | / | -1[16.7 µM] | -1 | 56*
Cc1ccc(NC(=O)COc2cccc(/C=C3\SC(=S)N(CCC(=O)O)C3=O)c2)cc1Cl | -6 | 0 | -3 | 42* | -25
CCN(CC)CCN(Cc1cc2cc3c(cc2[nH]c1=O)OCO3)C(=S)NCCCOC | -6 | 8 | 23 | 0 | -8
CC(C)NC(=O)N(C)C[C@@H]1Oc2ncc(C#CCN(C)C)cc2C(=O)N([C@H](C)CO)C[C@@H]1C | -2 | / | 2[16.7 µM] | 2 | -19
CC(=O)Nc1cccc(NC(=O)c2cc([N+](=O)[O-])ccc2N2CCCCC2)c1 | 6 | 1 | -6 | 36* | -8
SMILES | AF4-AF9 inh | NSD2 HMT inh | miR122 inh | CASP6 VEID inh | RAD52 inh
N#Cc1c(NC(=O)c2ccc([N+](=O)[O-])o2)sc2c1CCC2 | 11 | / | -2 | 59* | 7
C[C@@H]1CN([C@H](C)CO)C(=O)c2cc(NS(=O)(=O)c3cn(C)cn3)ccc2O[C@@H](C)CCCCO[C@@H]1CN(C)S(=O)(=O)c1cccs1 | -2 | / | 0[16.7 µM] | 4 | -7
O=C(C[n+]1cc(-c2ccc(F)cc2)n2c1CCC2)Nc1nc(-c2ccccc2)cs1 | / | 5 | 4 | / | /
CC(=O)N1CCN(c2ccc(NCc3ccc(C)s3)cc2)CC1 | 27* | / | / | 0 | 5
C[C@@H]1CCCCO[C@@H](CN(C)S(C)(=O)=O)[C@@H](C)CN([C@@H](C)CO)C(=O)c2cc(NC(=O)CCCN(C)C)ccc2O1 | -3 | / | 1[16.7 µM] | -3 | -7
O=C1CC(CC(=O)N/N=C/c2ccccc2[N+](=O)[O-])=NN1 | / | 2 | -2 | / | /
C[C@@H]1CN([C@@H](C)CO)C(=O)Cc2cc(NS(C)(=O)=O)ccc2O[C@@H]1CN(C)Cc1ccc(C(F)(F)F)cc1 | / | / | 1[16.7 µM] | / | 22
C[C@H](CO)N1C[C@H](C)[C@@H](CN(C)C(=O)CCCN(C)C)OCCCC[C@H](C)Oc2ccc(NC(=O)Cc3ccccc3)cc2C1=O | -4 | / | 1[16.7 µM] | 1 | 20
COc1ccc(Nc2n[nH]c(N)c2C(N)=O)cc1 | 29* | 0 | 2 | 2 | -4
CC(C)(C)S(=O)N1Cc2cc(C(=O)O)nc(-c3cccc(-c4cc5ccccc5o4)c3)c2[C@H]1CCO (some centres not stated) | 2 | / | -1 | 36* | -67
O=C1OC(c2ccccc2)=N/C1=C\C=C\c1ccco1 | 0 | 2 | / | 56* | -31
CNC[C@H]1OCCCC[C@H](C)Oc2ccc(NS(=O)(=O)c3ccccc3)cc2C(=O)N([C@@H](C)CO)C[C@@H]1C | / | / | 9[16.7 µM] | / | /
CC(C)C#Cc1ccc([C@H]2[C@@H](CO)N3C(=O)CN(C(=O)NC4CCCCC4)C[C@@H]23)cc1 | 2 | / | / | -1 | 58*
CCOc1cc(C)c(S(=O)(=O)Nc2ccc3cn[nH]c3c2)cc1C | / | 0 | 124* | / | /
Cc1noc(C)c1S(=O)(=O)Nc1ccc2c(c1)C(=O)N([C@H](C)CO)C[C@H](C)[C@H](CN(C)S(=O)(=O)c1ccc(F)cc1)OCCCC[C@@H](C)O2 | -1 | / | 3[16.7 µM] | 2 | 81*
